# Experimental data: PubChem BioAssay (NCI)
# The panel holds about 83,000 compounds, 20% with a hit somewhere; the sample as a whole holds those more often.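 Activity criterion: percent growth below 10, measured after cells in 96-well plates were exposed to a single compound concentration for 48 hours.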 A number with no mark means an inactive call. Activity calls are given as the source filed them.
# Assays:
# Assay in all cases: NCI-60 one-dose screen, 48 h (100 = growth as untreated, 0 = no growth, -100 = all killed)
# Details in all cases: 10 µM unless noted
# DU-145 prostate = tested on: DU-145 prostate
# K-562 leukemia = tested on: K-562 leukemia
# MALME-3M melanoma = tested on: MALME-3M melanoma
# MDA-MB-231 breast = tested on: MDA-MB-231 breast
# RXF 393 renal = tested on: RXF 393 renal
# SF-268 CNS = tested on: SF-268 CNS
# SF-295 CNS = tested on: SF-295 CNS
# SF-539 CNS = tested on: SF-539 CNS
# UACC-257 melanoma = tested on: UACC-257 melanoma
# M14 melanoma = tested on: M14 melanoma
# HCT-15 colon = tested on: HCT-15 colon
# HT29 colon = tested on: HT29 colon
# SNB-75 CNS = tested on: SNB-75 CNS
# SNB-19 CNS = tested on: SNB-19 CNS
# U251 CNS = tested on: U251 CNS
# PC-3 prostate = tested on: PC-3 prostate
# SK-MEL-5 melanoma = tested on: SK-MEL-5 melanoma
# UACC-62 melanoma = tested on: UACC-62 melanoma
# LOX IMVI melanoma = tested on: LOX IMVI melanoma
# SK-MEL-28 melanoma = tested on: SK-MEL-28 melanoma
Structure (SMILES),growth (DU-145 prostate),growth (K-562 leukemia),growth (MALME-3M melanoma),growth (MDA-MB-231 breast),growth (RXF 393 renal),growth (SF-268 CNS),growth (SF-295 CNS),growth (SF-539 CNS),growth (UACC-257 melanoma),growth (M14 melanoma),growth (HCT-15 colon),growth (HT29 colon),growth (SNB-75 CNS),growth (SNB-19 CNS) [%],growth (U251 CNS),growth (PC-3 prostate) [%],growth (SK-MEL-5 melanoma),growth (UACC-62 melanoma),growth (LOX IMVI melanoma),growth (SK-MEL-28 melanoma)
CN1CCN(c2ccc(Nc3nc(NCCCNS(=O)(=O)c4ccc(C(F)(F)F)cc4)c4sccc4n3)cc2)CC1,-8.78% (active),5.24% (active),-87.8% (active),-60.1% (active),-87% (active),-53.3% (active),-74.6% (active),-92.6% (active),-91.7% (active),-80.5% (active),-72.7% (active),-75.8% (active),-79.5% (active),17.5,-83.4% (active),20.7,-95% (active),-80.3% (active),-83.6% (active),-92.8% (active)
O=C(N/N=C\c1ccc(F)cc1)c1ccc2nc(-c3ccc(Br)cc3)[nH]c2c1,-22.1% (active),19.9%,-49.9% (active),60.6%,-12.3% (active),44.8%,39.4%,10.9%,74.5%,18.8%,22.2%,-58.9% (active),53.7%,23.2,-62.1% (active),40.4,56.3%,49.2%,-12.3% (active),10.8%
CCN(CC)S(=O)(=O)c1ccc(-c2nc(C(Cl)Cl)nc3cc(C)nn23)cc1,15.9%,8.36% (active),-7.09% (active),-0.482% (active),13.3%,56.1%,48%,50.7%,59.3%,4.27% (active),1.86% (active),5.07% (active),46.7%,46.2,8.28% (active),31.1,78.3%,49.9%,35.6%,23.3%
C#CCOc1ccccc1C(OC(=O)c1ccccc1)C(=O)NC(C)(C)C(C)(C)C (stereo not given),108%,78.3%,76.4%,80.8%,74.6%,93.5%,70.3%,102%,81.6%,89.4%,78.3%,74.6%,71.4%,95.1,87.1%,60.7,80.8%,66.9%,91.6%,101%
N#Cc1nc(-c2ccc(Cl)cc2)oc1N1CCC(S(=O)(=O)N2CCOCC2)CC1,105%,101%,99.2%,94.7%,99.8%,96.6%,102%,93.6%,108%,107%,105%,98%,94.2%,92.2,102%,95.4,98.1%,94.1%,81.7%,101%
Cc1[nH]c(C(=O)Nc2ccc(C(N)=O)cc2N2CCOC(C)C2)c(Cl)c1Cl (stereo not given),104%,92.2%,99.1%,95.7%,102%,98.8%,103%,95.7%,108%,101%,93.7%,118%,62.3%,92.7,98.6%,96.7,97.2%,91.1%,94%,108%
N#Cc1c(-c2cccs2)cc(-c2cnccn2)nc1SCC(=O)N/N=C/c1ccccc1,14%,46.5%,4.87% (active),46.5%,-16.4% (active),56.4%,60.9%,56.1%,68.2%,37%,39.1%,37.3%,12.6%,39.7,11.9%,65.2,4.1% (active),55.3%,-28.7% (active),43.9%
Clc1ccc2[nH]cc(-c3cncn3CCc3ccc4c(c3)OCO4)c2c1,86.3%,48.8%,75.5%,65.8%,54.7%,66.5%,58.4%,83.8%,57.5%,78.8%,72%,70.5%,73.8%,82.1,69.9%,51,33.8%,62.3%,91.5%,93.5%
